# Data from the antibiotic and cytotoxicity screens of Wong et al. (2023).
# About 3,300 (8.5%) of roughly 39,000 compounds were called active. The sample as a whole holds a higher share of actives than the screen did.
# System: HepG2
# Experiment: cytotoxicity call (relative viability < 0.9)
# Settings: 10 µM
row,SMILES,cytotoxicity call
1,O=C(O)c1ccc(O)c(O)c1,inactive
2,CCN1C(C)(C)CC(Oc2ccc(C(=O)Nc3ccc(NC(=O)Nc4cc(C(C)(C)C)on4)cc3)nc2)CC1(C)C,active
3,Cc1ccc(S(=O)(=O)N(C)C[C@@H]2Oc3ccc(NS(=O)(=O)c4ccccc4)cc3CC(=O)N([C@H](C)CO)C[C@H]2C)cc1,inactive
4,O=C(CN1CCOCC1)N[C@@H]1CC[C@H](CCn2cc(C3CCCC3)nn2)O[C@@H]1CO,inactive
5,NC(=O)[C@H]1[C@@H]2C(=O)O[C@@H](c3ccccc3)[C@@H](c3ccccc3)N2[C@@H](c2ccccc2OCCO)[C@]12C(=O)Nc1ccc(C#CC3=CCCCC3)cc12,active
6,CC(C)NC(=O)Nc1ccc2c(c1)CC(=O)N([C@H](C)CO)C[C@@H](C)[C@@H](CN(C)Cc1ccc(Oc3ccccc3)cc1)O2,active
7,CC(C)NC(=O)N(C)C[C@@H]1Oc2ccc(NC(=O)CCC(F)(F)F)cc2CC(=O)N([C@@H](C)CO)C[C@H]1C,inactive
8,COc1ccc(S(=O)(=O)Nc2ccc3c(c2)C(=O)N([C@@H](C)CO)C[C@H](C)[C@@H](CN(C)C(=O)Nc2ccc(F)cc2)OCCCC[C@H](C)O3)cc1,active
9,C[C@@H]1CN([C@H](C)CO)C(=O)c2cc(NS(=O)(=O)c3ccc(F)cc3)ccc2O[C@@H](C)CCCCO[C@@H]1CN(C)CC1CCCCC1,inactive
10,Cc1ccc(S(=O)(=O)Nc2ccc3c(c2)C(=O)N([C@H](C)CO)C[C@H](C)[C@@H](CN(C)Cc2ccc(Oc4ccccc4)cc2)O3)cc1,inactive
11,Cc1noc(C)c1S(=O)(=O)N(C)C[C@@H]1Oc2ccc(NC(=O)NC3CCCCC3)cc2CC(=O)N([C@@H](C)CO)C[C@H]1C,inactive
12,CC(C)NC(=O)N(C)C[C@H]1Oc2ccc(NC(=O)Cn3cnnn3)cc2C(=O)N([C@@H](C)CO)C[C@H]1C,inactive
13,CN1CCN(C(=O)C[C@H]2CC[C@@H]3[C@@H](COc4ccc(NC(=O)c5cscn5)cc4C(=O)N3C)O2)CC1,inactive
14,CCCC#Cc1ccc2c(c1)O[C@H](CN(C)S(=O)(=O)c1cccc(OC)c1)[C@H](C)CN([C@H](C)CO)S2(=O)=O,inactive
15,CN1CCN(C(=O)C[C@H]2CC[C@H](NC(=O)Cc3ccccn3)[C@H](CO)O2)CC1,inactive
16,C[C@H](CO)N1C[C@H](C)[C@H](CN(C)Cc2cccc(C(F)(F)F)c2)Oc2ncc(/C=C/c3ccccc3)cc2C1=O,active
17,COc1ccc(S(=O)(=O)Nc2ccc3c(c2)C(=O)N([C@@H](C)CO)C[C@@H](C)[C@@H](CN(C)S(=O)(=O)c2ccccc2)O3)cc1,inactive
18,Cc1cc(C)n(C(=O)Cn2cc([N+](=O)[O-])cn2)n1,inactive
19,Cc1noc(C)c1S(=O)(=O)N(C)C[C@H]1Oc2ccc(NC(=O)CCCN(C)C)cc2C(=O)N([C@H](C)CO)C[C@@H]1C,inactive
20,COc1ccc2c3c([nH]c2c1)[C@H](CO)N(CC1CCCCC1)C[C@]13CCN(CC1)C(=O)Nc1cccc(c1)F,inactive
21,Nc1nc(Nc2ccccc2)nc2c1ncn2[C@@H]1O[C@H](CO)[C@@H](O)[C@H]1O,inactive
22,C[C@H]1CN([C@@H](C)CO)C(=O)c2cccc(NS(=O)(=O)c3cccs3)c2O[C@H]1CN(C)S(C)(=O)=O,inactive
23,C[C@@H]1CCCCO[C@H](CN(C)Cc2ccc3c(c2)OCO3)[C@@H](C)CN([C@H](C)CO)C(=O)c2cc(NC(=O)c3ccccc3)ccc2O1,inactive

row,SMILES,cytotoxicity call
1,CN(C)Cc1cn(CC[C@H]2CC[C@H](NS(=O)(=O)c3ccccc3)[C@H](CO)O2)nn1,inactive
2,N#Cc1cccc(NCCN2CCNC2=O)n1,inactive
3,CN(C)CCCNC(=O)C[C@@H]1CC[C@@H]2[C@H](COC[C@H](O)CN2C(=O)Nc2cc(Cl)cc(Cl)c2)O1,inactive
4,C[C@@H]1CCCCO[C@@H](CN(C)C(=O)Nc2cccc3ccccc23)[C@@H](C)CN([C@H](C)CO)C(=O)c2cc(NS(=O)(=O)c3cn(C)cn3)ccc2O1,inactive
5,Cc1noc(C)c1NC(=O)N(C)C[C@@H]1Oc2ccc(NC(=O)Nc3cccc4ccccc34)cc2C(=O)N([C@H](C)CO)C[C@@H]1C,inactive
6,C[C@@H]1CN([C@H](C)CO)C(=O)c2cc(NC(=O)CCCN(C)C)ccc2O[C@@H]1CN(C)Cc1ccc(Oc2ccccc2)cc1,active
7,C[C@H]1CN([C@@H](C)CO)C(=O)c2cccc(NC(=O)NC3CCCCC3)c2O[C@H]1CN(C)Cc1ccc(Oc2ccccc2)cc1,inactive
8,C[C@@H]1CN([C@H](C)CO)C(=O)CCCn2cc(nn2)CO[C@@H]1CN(C)C(=O)CCCN(C)C,inactive
9,CS(=O)(=O)N1CCCn2c(nnc2Cn2cccn2)C1,inactive
10,C[C@@H]1CCCCO[C@@H](CN(C)CC2CCCCC2)[C@H](C)CN([C@H](C)CO)C(=O)c2cc(NS(=O)(=O)c3ccc(F)cc3)ccc2O1,inactive
11,Cc1ccc(-c2ccc3c(c2)O[C@H](CN(C)C(=O)Nc2ccc(C(F)(F)F)cc2)[C@H](C)CN([C@@H](C)CO)S3(=O)=O)cc1,inactive
12,C[C@@H]1CCCCO[C@H](CN(C)C(=O)CCC(F)(F)F)[C@H](C)CN([C@H](C)CO)C(=O)c2cc(NS(=O)(=O)c3ccc(Cl)cc3)ccc2O1,inactive
13,COc1ccc(CN(C)C[C@H]2OCCCC[C@H](C)Oc3ccc(NC(=O)Nc4ccc(OC)cc4)cc3C(=O)N([C@@H](C)CO)C[C@@H]2C)cc1,active
14,C[C@H](CO)N1C[C@H](C)[C@@H](CN(C)S(=O)(=O)c2cn(C)cn2)Oc2ncc(/C=C/c3ccccc3)cc2C1=O,inactive
15,CC(=O)OC[C@H]1O[C@@H](n2ccc(=O)[nH]c2=O)[C@H](OC(C)=O)[C@@H]1OC(C)=O,inactive
16,O=C1c2ccccc2[C@@]2(Cc3ccccc3N(CC(F)(F)F)C2=O)[C@H](c2ccc(CO)cc2)N1C1CCCCC1,inactive
17,C[C@@H]1CN([C@H](C)CO)C(=O)c2cc(NS(=O)(=O)c3ccc(Cl)cc3)ccc2O[C@@H](C)CCCCO[C@H]1CN(C)S(=O)(=O)c1cccs1,inactive
18,Cn1c(=O)c2c(ncn2CCNC2=NCCC2)n(C)c1=O,inactive
19,C[C@H]1CN([C@@H](C)CO)C(=O)Cc2cc(NC(=O)Nc3ccc(C(F)(F)F)cc3)ccc2O[C@H]1CN(C)CC1CCCCC1,active
20,COc1ccc(NC(=O)N(C)C[C@H]2OCCCC[C@H](C)Oc3ccc(NC(=O)C4CCCCC4)cc3C(=O)N([C@@H](C)CO)C[C@@H]2C)cc1,inactive
21,C[C@@H]1CN([C@@H](C)CO)C(=O)c2cc(NC(=O)C3CC3)ccc2O[C@H]1CN(C)Cc1ccc(Oc2ccccc2)cc1,inactive
22,C[C@H](CO)N1C[C@H](C)[C@@H](CN(C)C(=O)Nc2ccc(N3CCCCC3)cc2)OCc2cnnn2CCCC1=O,inactive
23,C[C@@H]1CCCCO[C@H](CN(C)C(=O)C2CCCCC2)[C@@H](C)CN([C@H](C)CO)C(=O)c2cc(NC(=O)C3CCCCC3)ccc2O1,inactive

row,SMILES,cytotoxicity call
1,O=C(OC1Cc2c(O)cc(O)cc2OC1c1ccc(O)c(O)c1)c1cc(O)c(O)c(O)c1 (configuration not stated),inactive
2,C[C@H]1CN([C@@H](C)CO)C(=O)c2cc(C#Cc3ccccc3)cnc2O[C@H]1CN(C)C(=O)CCN1CCCCC1,active
3,Nc1nc(F)nc2c1ncn2[C@@H]1O[C@H](CO)[C@@H](O)[C@H]1O,active
4,Cc1ccc(CSc2ncc(C(F)(F)F)cc2Cl)cc1,inactive
5,COc1ccc([C@@H]([C@H](Cc2ccccc2)OC(C)=O)N2C[C@@H](CC(=O)N(C)C)[C@H]3[C@@H]([C@@H]2Cc2ccccc2)N(C)O[C@@H]3c2ccccc2)cc1,active
6,COc1ccc(NC(=O)N2C[C@H](O)COC[C@@H]3O[C@@H](CC(=O)NC4Cc5ccccc5C4)CC[C@H]32)cc1,inactive
7,C[C@H]1CN([C@@H](C)CO)C(=O)c2cc(NC(=O)Cc3cn(C)c4ccccc34)ccc2O[C@H]1CN(C)C(=O)Nc1ccc(C(F)(F)F)cc1,inactive
8,C[C@@H]1CCCCO[C@H](CN(C)Cc2ccc3c(c2)OCO3)[C@@H](C)CN([C@H](C)CO)C(=O)c2cc(NC(=O)Nc3ccc(C(F)(F)F)cc3)ccc2O1,active
9,C[C@@H]1CN([C@@H](C)CO)C(=O)c2cccc(NC(=O)c3cnccn3)c2O[C@@H]1CN(C)C(=O)Nc1ccccc1,inactive
10,C[C@H]1CN([C@@H](C)CO)C(=O)c2cccc(NC(=O)c3nc4ccccc4s3)c2O[C@H]1CN(C)Cc1ccc(C(F)(F)F)cc1,inactive
11,C[C@@H]1CN([C@H](C)CO)C(=O)Cc2cc(NC(=O)CCN3CCOCC3)ccc2O[C@@H]1CN(C)S(=O)(=O)c1ccccc1,inactive
12,C[C@@H]1CN([C@@H](C)CO)C(=O)c2cc(NC(=O)Nc3ccccc3)ccc2O[C@@H]1CN(C)C(=O)Nc1cccc2ccccc12,inactive
13,CO[C@@H]1CN(C)C(=O)c2ccc(NC(=O)c3ccccc3)cc2OC[C@H](C)N(C(=O)CN(C)C)C[C@@H]1C,inactive
14,C[C@@H]1CN([C@H](C)CO)C(=O)c2cc(NC(=O)Nc3cccc4ccccc34)ccc2O[C@H]1CN(C)Cc1ccc(C(F)(F)F)cc1,inactive
15,C[C@@H](N)c1cnn(-c2ccccc2F)c1,inactive
16,COc1ccc(CNC(=O)N(C)C[C@@H]2OCc3ccccc3-c3c(n(C)c4ccccc34)C(=O)N([C@@H](C)CO)C[C@@H]2C)cc1,inactive
17,C[C@H](CO)N1C[C@H](C)[C@H](CN(C)C(=O)Nc2ccccc2)Oc2ccc(NC(=O)Nc3ccc(C(F)(F)F)cc3)cc2C1=O,active
18,C[C@@H]1CCCCO[C@H](CN(C)C(=O)C2CCCCC2)[C@H](C)CN([C@@H](C)CO)C(=O)c2cc(NS(=O)(=O)c3cccs3)ccc2O1,inactive
19,NCc1c(Cl)cccc1Cl,inactive
20,Cc1ccc(S(=O)(=O)N(C)C[C@@H]2OCCCC[C@H](C)Oc3ccc(NS(C)(=O)=O)cc3C(=O)N([C@@H](C)CO)C[C@H]2C)cc1,inactive
21,COc1ccc(CN(C)C[C@@H]2OCCCC[C@@H](C)Oc3ccc(NC(=O)Nc4c(C)noc4C)cc3C(=O)N([C@@H](C)CO)C[C@@H]2C)cc1,inactive
